Rce1 inhib: inhibitors of yeast Ras-converting enzyme; actives 0.27% (n = 290,000); Q03530; yeast membranes, quenched prenylated peptide cleavage fluorescence; calls only;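 active = fall in fluorescence gain of 50% or more versus controls, with final raw signal at or below 3038400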;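 also: plate controls were neutral control wells for no effect and wells lacking membranes for full effect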
Target sequence (Q03530 whole entry, looked up): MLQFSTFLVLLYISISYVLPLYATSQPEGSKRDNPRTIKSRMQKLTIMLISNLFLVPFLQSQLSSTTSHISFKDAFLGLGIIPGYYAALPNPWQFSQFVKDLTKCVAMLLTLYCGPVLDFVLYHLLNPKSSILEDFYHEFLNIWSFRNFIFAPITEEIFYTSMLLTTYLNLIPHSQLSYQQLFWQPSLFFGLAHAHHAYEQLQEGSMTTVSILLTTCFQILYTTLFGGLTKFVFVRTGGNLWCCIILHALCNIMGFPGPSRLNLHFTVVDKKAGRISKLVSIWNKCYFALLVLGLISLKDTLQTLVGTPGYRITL
TIM10 inh: TIM10 yeast growth inhibition; AID 463195; S. cerevisiae TIM10 strain growth, BacTiter-Glo luminescence, 24 h; actives 1.4% (n = 330,000); inhibition, % at 10 µM;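 active = inhibition of 40% or more at the single tested concentration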;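 also: wild-type TIM10 isogenic control strain grown at permissive 25 °C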
PfHsp90 set2: reduces growth (ATP signal) of yeast expressing P. falciparum Hsp90; AID 504621; S. cerevisiae expressing PfHsp90, BacTiter-Glo ATP, 48 h; yeast lacking PDR1 and PDR3 efflux regulators; actives 0.32% (n = 310,000); inhibition, % at 9.4 µM;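 active = every replicate shows inhibition above about 80%, whatever the replicate mean, limit read from the data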;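 also: 0% = DMSO neutral controls and 100% = 20 µM radicicol positive controls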
tim23-1 inh: inhibits growth of tim23-1 mutant yeast; S. cerevisiae tim23-1 growth, BacTiter-Glo luminescence, 24 h; inhibition, % at 20 µM; actives 1.3% (n = 330,000); AID 463212;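 active = growth inhibition of the mutant yeast at or above 50%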;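 also: temperature-sensitive mutant grown at 25 °C; plate controls were DMSO-treated mutant yeast for no effect and medium wells lacking yeast for full effect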
tim10-1 inh: tim10-1 yeast growth inhibition | actives 2.2% (n = 330,000) | S. cerevisiae tim10-1 ts strain growth, BacTiter-Glo, 24 h | AID 463190 | inhibition, % at 20 µM;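 active = inhibition of at least 40%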;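 also: mutant grown at 25 °C; 0% = DMSO wells with yeast and 100% = wells holding no yeast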
tim10-1 conf: tim10-1 yeast growth inhibition, confirmed; shares compounds with tim10-1 inh; S. cerevisiae tim10-1 ts strain growth, BacTiter-Glo, 24 h; inhibition, % at 20 µM; actives 56% (n = 7,400); AID 463213;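 active = inhibition of yeast growth at or above a set limit in either of two repeat tests at 20 µM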;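 also: tim10-1 mutant grown at permissive 25 °C to find synthetic lethal compounds; 0% = DMSO yeast wells and 100% = medium wells without yeast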
tim10 confirm: TIM10 yeast growth inhibition, confirmed | inhibition, % at 10 µM | S. cerevisiae tim10 strain growth, BacTiter-Glo luminescence, 24 h | actives 63% (n = 4,600) | shares compounds with TIM10 inh;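 active = inhibition of yeast growth at or above a set limit in either of two replicates at 10 µM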;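 also: this counterscreen used the strain with wild-type TIM10; 0% = yeast with DMSO and 100% = medium wells lacking yeast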
The depositor's hits bear a star; i = inactive; / = not tested or not shown. Most compounds without a hit are left out; they make up all but 3.7% or so of the library.

SMILES	Rce1 inhib	TIM10 inh	PfHsp90 set2	tim23-1 inh	tim10-1 inh	tim10-1 conf	tim10 confirm
O=C(CSCc1ccc(Br)cc1)Nc1ccc(S(=O)(=O)N2CCOCC2)cc1	i	22	/	36	23	/	/
CN1CCN(C(=O)CCN2C(=O)/C(=C/c3ccccc3Cl)SC2=S)CC1	i	44*	10	40	44*	24	28
COc1ccc2c(c1)CCC/C2=N/OC(=O)c1ccccc1OC	i	24	-12	43	28	/	/
O=C(NC(=S)N(Cc1ccccc1)Cc1ccccc1)c1ccccc1F	i	59*	-23	32	50*	38*	44*
O=C(OC1CCN(c2ccc([N+](=O)[O-])cc2)CC1)c1ccccc1	i	20	4	10	7	/	/
O=C(Nc1ccc(Br)cc1)c1cccn1-c1ncc(C(F)(F)F)cc1Cl	i	52*	/	47	47*	43*	43*
O=C(CSCC(=O)OCn1nnc2ccccc2c1=O)Nc1ccc(Cl)cc1	i	51*	14	47	62*	55*	25
CCC1CCCCN1CCCNC(=O)c1ccc(CS(=O)(=O)c2ccccc2OC)o1 (configuration not stated)	i	-2	-22	-12	-1	/	/
COc1cc(CCC(=O)OCC(=O)N(CCC#N)c2ccccc2)cc(OC)c1OC	i	2	13	6	9	/	/
CC(C)(C)c1ccc(-c2conc2N)cc1	i	43*	-33	46	55*	41*	47*
CCOC(=O)C1(CCCc2ccccc2)CCN(S(=O)(=O)N(C)C)CC1	i	-8	5	32	1	/	/
CCN(CC)CC(=O)N1c2ccccc2Sc2ccccc21	i	-14	-25	3	4	/	/
Cc1ccc(-c2noc(CSc3nnc(Cc4cccs4)n3-c3ccccc3)n2)cc1	i	19	-5	21	14	/	/
Cc1ccc(COc2ccccc2C(=S)N2CCCC2)cc1	i	42*	-24	27	40*	24	23
Oc1ccc(C2Nc3cccc4cccc(c34)N2)c(O)c1	i	41*	1	29	42*	44*	38*
O=Cc1coc2c(ccc3ccccc32)c1=O	i	58*	/	44	41*	34*	78*
O=C(CO)C(O)C(O)C(O)CO (configuration not stated)	/	4	1	10	-36	/	/
CN(C)S(=O)(=O)c1cccc(NC(=O)COc2ccccc2C(=O)NCc2ccccc2)c1	/	8	/	7	-4	/	/
CN=C(Nc1ccc(Br)cc1)SC1CC(=O)N(c2ccc(OC)cc2)C1=O (configuration not stated)	i	45*	-14	18	41*	22	27
CC1=C/C(=N\OS(=O)(=O)c2ccccc2)C(C)=CC1=O	/	87*	105*	-109	91*	80*	-13
COc1ccc(C(=O)CSc2nnc(NC(=O)C3CC(=O)N(c4ccccc4C)C3)s2)cc1 (configuration not stated)	i	-27	4	-12	9	/	/
O=c1cc(-c2ccccc2)n(S(=O)(=O)c2ccc3ccccc3c2)o1	i	64*	24	21	42*	37*	44*
CCOC(=O)N1CCC2(CC1)C(C(=O)C13CC4CC(CC(C4)C1)C3)C2(C#N)C#N (configuration not stated)	i	63*	29	43	54*	54*	45*
CC(C)CCNc1nc2c(c(=O)n(Cc3cccc(F)c3)c(=O)n2C)n1C	i	46*	-100	34	47*	26	34*
COc1ccc(CCCC(=O)N/N=C/c2ccccc2OC)cc1	i	1	2	24	8	/	/
SMILES	Rce1 inhib	TIM10 inh	PfHsp90 set2	tim23-1 inh	tim10-1 inh	tim10-1 conf	tim10 confirm
CCC(C(=O)Nc1cc(C)cc(C)n1)c1ccccc1 (configuration not stated)	i	20	/	24	16	/	/
Cc1c(/C=N/NC(=O)c2sc3ccccc3c2Cl)cnn1C	i	43*	-13	11	53*	34*	50*
CCC(=O)N1c2ccc(S(=O)(=O)CCC(=O)N3CCn4c3nc3ccccc34)cc2CC1C (configuration not stated)	i	17	16	6	45*	29	/
O=C(O)c1cc(S(=O)(=O)NCCOc2ccccc2)ccc1Cl	/	6	13	-1	-7	/	/
COC(=O)CNC(c1ccccc1)c1cc(Br)ccc1NC(=O)CCN1CCOCC1 (configuration not stated)	i	51*	-53	34	51*	42*	57*
Nc1nc2ccc(C(=O)Nc3ccccc3)cc2s1	i	12	0	26	11	/	/
O=c1c(Cl)c(NCc2ccc(F)cc2)cnn1C12CC3CC(CC(C3)C1)C2	i	52*	5	44	47*	38*	-2
Cc1ccc(NC(=O)c2ccc3ccccc3n2)nc1	i	70*	10	43	52*	36*	74*
CCOC(=O)C(C(=O)OCC)c1cc(Br)c2noc3c2c1C(=O)c1ccccc1-3	i	44*	19	46	42*	39*	27
CC1CCN(CC(CS(=O)(=O)c2ccc([N+](=O)[O-])cc2)N2CCC(C)CC2)CC1 (configuration not stated)	i	60*	15	43	45*	49*	48*
CN=C(Nc1ccc(C)c(C)c1)SC1CC(=O)N(c2ccc(OC)cc2)C1=O (configuration not stated)	i	34	/	-6	35	/	/
Cc1cccc(SCC(=O)Nc2ccccc2[N+](=O)[O-])c1	i	2	-36	17	11	/	/
CCOC(=O)c1ccc(NC(=O)CC2C(=O)OCCN2CC)cc1 (configuration not stated)	i	44*	108*	37	68*	59*	58*
COc1ccc(NC(=O)Nc2ccc3c(c2)C(=O)N([C@@H](C)CO)C[C@@H](C)[C@@H](CN(C)S(=O)(=O)c2cccs2)O3)cc1	/	7	6	12	-6	/	/
COc1ccc(C(=O)Nc2ccc(S(=O)(=O)N3CCCCC3)cc2)cc1	i	61*	3	43	48*	64*	62*
COc1ccc(Cn2c(-c3ccc(Br)cc3)c[n+]3ccccc23)cc1	i	55*	8	8	48*	30*	25
CCN(CC)CCNC(=O)c1ccc(NC(=O)c2ccc(F)cc2F)cc1	i	11	2	6	12	/	/
CCc1ccc(CNCCSc2nnnn2C)cc1	i	-11	/	-5	-5	/	/
COc1cccc(Nc2nc(-c3cccs3)nc3ccccc23)c1	i	48*	-16	34	53*	36*	45*
COc1ccc(/C=C2\CCc3ccccc3C2=O)cc1Cn1cccn1	i	42*	/	36	43*	40*	13
CCCCCCN(C(=O)CCCCCN1C(=O)NC(c2ccc(-c3ccccc3)cc2)C(C(=O)OCc2ccccc2)=C1C)C(C)C(=O)NCCCC (configuration not stated)	i	8	/	-4	3	/	/
O=C(Nc1nnc(COc2ccc(Br)cc2)s1)c1ccco1	i	4	-9	3	5	/	/
O=c1c2cnn(-c3ccccc3)c2nc(-c2ccco2)n1-c1ccccc1	i	29	-19	48	28	/	/
O=C(NC(CO)(CO)CO)[C@@H]1CCCN1S(=O)(=O)c1cccc2cccnc12	/	-7	-11	-13	-14	/	/

Source: PubChem BioAssay
